Hit rate of the full screen: of about 640,000 compounds, about 9,300 (1.5%) were called active. No stated cut-off is given here; in the data, active means inhibition above about 32%; inactive means the rest. The entries come from a sample that favours actives as a whole.

The experiment in a line: TEAD-YAP interaction inhibition, primary screen, TEAD-YAP interaction inhibitor project, luminescence, HEK-TIYL cells (AID 1259422).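 Further: 0% = median of test compound wells and 100% = reference inhibitor wells.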 The note with it: TEAD-Gal4/YAP UAS-luciferase luminescence, at 9.12 µM, active compounds read high.
The term inhibition denotes the change of the read-out against control, counted positive when it falls. As to `CC1=CC(=Cc2sc3ccccc3[n+]2C)C=C(C)O1`, the inhibition is 85.8% (active). The result for `C=C1C[C@@H](c2ccccc2)N2CCC[C@H]2[C@H]1C` reads -6.5% (inactive); that for `COc1ccc(C=C(C#N)C#N)c(C)c1C`, -13.8% (inactive); that for `CN(C)P(=O)(c1cccc(C(=O)O)c1)N(C)C`, -4.89% (inactive). The value for `N#Cc1ccc(NC(=O)COC(=O)CCC2CCCC2)cc1Cl` was 0.25% (inactive). The value for `CCCCC[n+]1ccc(-c2cc[n+](CCCCC)cc2)cc1` was 56.5% (active).

As to `O=C1CC(=O)N(C2CCCCCC2)C(=O)N1`, the inhibition is -0.34% (inactive). The value for `CCOc1cc2c(cc1C=C(C#N)C#N)OCO2` was -1.58% (inactive); that for `COc1ccc(C(C[N+](=O)[O-])c2c(-c3ccccc3)[nH]c3ccccc23)cc1` (stereo not given) was 52.6% (active). The result for `Cc1[nH]c2c(F)cccc2c1CCN` reads 1.82% (inactive); that for `Cc1cc2c(cc1Br)NC(=O)C2(c1c(O)n(C)c(=O)n(C)c1=O)C(C#N)C#N` (stereo not given), -14.6% (inactive).

With `CCOC(=O)C1C2NC(=S)NC1(C)Oc1cc(OC)ccc12` (stereo not given), the inhibition was 0.95% (inactive). Consider `N#C/C(=C\c1cc2c(cc1Cl)OCO2)c1nn(CCO)c(N)c1C#N`, for which the inhibition was -18.8% (inactive). For `CCCCCCOc1ccc(C=C2C(=O)NC(=S)NC2=O)cc1`, the inhibition was 13% (inactive). The value for `CC(=O)Nc1cc([N+](=O)[O-])ccc1N1CCN(C)CC1` was -2.87% (inactive). The value for `C[C@@H]1C[C@H]2CC[C@H](O2)[C@H](C)C(=O)O[C@@H](C)C[C@@H]2CC[C@@H](O2)[C@@H](C)C(=O)O[C@H](C)C[C@H]2CC[C@H](O2)[C@H](C)C(=O)O[C@@H](C)C[C@@H]2CC[C@@H](O2)[C@@H](C)C(=O)O1` was 94.6% (active); that for `CCCCOc1ccccc1C1C(C#N)=C(N)Oc2c1c(=O)oc1ccccc21` (stereo not given) was -0.47% (inactive). The value for `COc1ccc(-n2c(-c3ccccc3)nc3ccccc3c2=O)cc1` was 1.69% (inactive). On to `O=C1NC(=S)NC(=O)C1=Cc1ccc(-c2ccccc2)o1`, for which the inhibition is 1.36% (inactive).

In the case of `CCC(=O)C1=C(C)OC(N)=C(C(=O)OC)C12C(=O)Nc1ccccc12` (stereo not given), the inhibition was 3.18% (inactive). The result for `CN[C@@H]1C[C@H]2O[C@@](C)([C@@H]1OC)n1c3ccccc3c3c4c(c5c6ccccc6n2c5c31)C(=O)NC4` reads 102% (active). The result for `COc1cc(/C=C2\C(=O)NC(=O)N(c3ccccc3)C2=O)ccc1O` reads 11.5% (inactive).

With `c1ccc2c(c1)[I+]c1ccccc1-2`, the inhibition was 60% (active).

For the compound `C=C(C)CN(CC)C(C)Cc1ccc(OC)c(OC)c1` (stereo not given), the inhibition was -4.32% (inactive). As to `COc1cc(CN2CCN(C)CC2)ccc1O`, the inhibition is 4.62% (inactive). The value for `O=C(c1ccccc1)c1cc(Cl)ccc1N1C(=O)c2ccccc2C1=O` was -3.06% (inactive); that for `COc1ccc2c(c1)c(C(=O)N1CCN(C)CC1)c(C)n2C` was -6.79% (inactive). The result for `Cc1ccc2nc(NC(=O)c3c(O)c4c(n(Cc5ccco5)c3=O)CCCC4)sc2c1` reads -4.37% (inactive). The value for `c1ccc2c(CCNC3CC4CCC3C4)c[nH]c2c1` (stereo not given) was -1.36% (inactive); that for `CC[n+]1c(/C=C/C=C2\N(C)c3ccccc3C2(C)C)n(-c2ccccc2)c2ccc(Cl)cc21` was 91.8% (active); that for `Cc1ccc(NC(=O)C2C3c4ccccc4C(c4ccccc43)C2C(=O)O)cc1` (stereo not given) was -0.29% (inactive).

On to `CCOc1ccc(C(Nc2ccccc2)P2(=S)OCC(C)(C)CO2)cc1` (stereo not given), for which the inhibition is 5.04% (inactive). The value for `O=C(Cc1ccc(F)cc1)N(Cc1ccco1)C1CCN(Cc2ccncc2)CC1` was -7.86% (inactive); that for `C(=N\N1CCCCC1)/c1c[nH]c2ccccc12` was 4.68% (inactive). Regarding `CCOC(=O)C1=C(N)Oc2n[nH]c(C)c2C12C(=O)Nc1ccc(Br)cc12` (stereo not given), the inhibition was 4.72% (inactive).

These data come from PubChem BioAssay AID1259422 (The Scripps Research Institute Molecular Screening Center, 2018).
